Screening results as filed in PubChem.
VACV Venus inh: qHTS for Stage-Specific Inhibitors of Vaccinia Orthopoxvirus: Venus Reporter Primary qHTS | Vaccinia virus Venus reporter expression, fluorescence | Potency, µM (top dose mostly 36.5 µM), for the others: top-dose activity change, negative = inhibition, actives largely listed as inhibitors | hit rate 0.46% among 330,000 | AID 720580, 2013; calls by dose curve; tested in A549 cells; also: % is scaled to controls: 0 for no effect and ±100 for the full control effect; nearly all actives have a fitted effect of over 30% in size
Vaccinia mCherry: qHTS for Stage-Specific Inhibitors of Vaccinia Orthopoxvirus: mCherry Reporter Primary qHTS; Potency, µM (titrated, usually from 36.5 µM), for inactives: at the highest dose activity change, negative = inhibition, hits mostly inhibitors; hit rate 0.63% among 310,000; AID 720579, 2013; Vaccinia virus mCherry reporter infection, fluorescence; calls by dose curve; tested in A549 cells; also: % is scaled to controls: 0 for no effect and ±100 for the full control effect; nearly all actives have a fitted effect of over 35% in size
HCV inh: qHTS Assay for Inhibitors of Hepatitis C Virus (HCV) | Huh7.5.1 HCVcc-Cre infection, luciferase reporter, 44 h | hit rate 3.4% among 340,000 | Potency, µM (doses to about 41.8 µM), for inactives: at the highest dose activity change, negative = inhibition, most hits filed as inhibitors; also: % is scaled to controls: 0 for no effect and ±100 for the full control effect
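HCVcc-Cre virus at an moi near 0.5 was added right after compound to cells cultured 4 h from seeding (1,000 cells/well). Luciferase activity was determined 44 h later, 15 min after substrate addition at RT.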
HCV inh confirm: qHTS Assay for Inhibitors of Hepatitis C Virus (HCV): Confirmation Assay for Cherry-picked Compounds; shares compounds with HCV inh; HCVcc-Cre infectious virus cell assay, luciferase, inhibition; Potency, µM (doses to about 41.8 µM), inactives show top-dose activity, negative = inhibition, most hits filed as inhibitors; hit rate 78% among 640; also: nearly all actives have a fitted effect of over 80% in size
HCV cytotox: qHTS Assay for Inhibitors of Hepatitis C Virus (HCV): Cytotoxicity Counterscreen for Cherry-picked Compounds; shares compounds with HCV inh; HCV host cell line cytotoxicity counterscreen; Potency, µM (doses to about 41.8 µM), inactives show top-dose activity change, negative = cytotoxicity, most hits filed as inhibitors; hit rate 22% among 640; AID 720576, 2013;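 also: 44 h compound exposure; % is scaled to controls: 0 for no effect and ±100 for the full control effect; nearly all actives have a fitted effect of over 55% in size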
Numbers without * were called inactive; i = inactive; ? = inconclusive; / = not tested or not shown; [ ] = dose if it differs, or a comment. Most compounds without a hit are left out; they make up all but 3.3% or so of the library. Unless noted, calls follow the shape of the dose curve; as a rule, active = well fitted curve in the direction sought with a large enough effect; inconclusive = small, poorly fitted or top-dose-only effect, or another doubt; inactive = no such curve, though single readings can be large; an effect the other way counts as inactive or inconclusive. Potency is read from the fitted curve at half-maximal effect.

SMILES	VACV Venus inh	Vaccinia mCherry	HCV inh	HCV inh confirm	HCV cytotox
CSCC[C@H](NC(=O)OC(C)(C)C)C(=O)NCC1CCC(C(=O)N[C@@H](Cc2ccccc2)C(=O)O)CC1 (stereo not given in full)	6%	-9%	27%	/	/
O=C(CCc1ccccc1)NCc1ccccn1	/	/	5%	/	/
CCCCNC(=O)[C@@](CC)(ONc1ccccc1C(F)(F)F)c1cccc2ccccc12	-6%	-12%	6%	/	/
O=C(Nc1ccccc1N1CCCC1)c1cccnc1	/	/	-23%	/	/
CCN(c1ccccc1)C(CNS(=O)(=O)c1ccccc1)c1ccccc1 (stereo not given)	-13%	-13%	/	/	/
Cc1ccccc1NC(=O)Cc1nc(COC(=O)CCNS(=O)(=O)c2ccccc2)cs1	-16%	-30%	?	/	/
Cc1ccc(C(=O)NNC(=O)C2CCN(Cc3ccccc3)CC2)cc1	-10%	/	-12%	/	/
CN(C)S(=O)(=O)Oc1ccccc1C(=O)Nc1cccc(C(F)(F)F)c1	-16%	i	-10%	/	/
O=C(O)c1cc2cccc([N+](=O)[O-])c2[nH]1	-7%	-4%	/	/	/
O=C(NCc1ccccn1)Nc1ccccc1C(F)(F)F	/	/	6%	/	/
O=C(O)/C=C1\NC(=O)c2ccccc21	-19%	/	26%	/	/
Cc1ccc(-c2csc(-c3ccncc3)n2)cc1	/	/	-9%	/	/
CC1(c2ccc3ccccc3c2)NC(=O)N(CC(=O)N2CCN(Cc3ccccc3)CC2)C1=O (stereo not given)	/	/	3.2µM*	0.89µM*	3.1µM*
O=C(O)c1cccc2c1C(=O)c1ccc(-c3ccc(F)cc3OCc3ccccc3)cc1S2(=O)=O	-7%	-2%	-6%[8.37 µM]	/	/
Cn1nc(-c2ccc(OCC(N)=O)cc2)c2ccccc2c1=O	/	/	15%	/	/
Cn1c(=O)c2c(nc(SCC(=O)NCc3ccc4c(c3)OCO4)n2Cc2ccc(Cl)cc2)n(C)c1=O	/	/	2.5µM*	3.5µM*	20%
O=[N+]([O-])c1cc(S(=O)(=O)c2ccc(N3CCCCC3)c([N+](=O)[O-])c2)ccc1N1CCCCC1	-16%	-22%	?	/	/
Cc1nc(SCC(=O)Nc2cccc(Cl)c2)n[nH]1	-16%	-8%[1.46 µM]	8%	/	/
CCN(CC)c1ccc(/C=N/NC(=O)c2ccoc2C)c(O)c1	?	1.1µM*	2.8µM*	7µM*	7.9µM*
Cn1cc(-c2cc3n(n2)CCC(=O)N3CCCC(=O)NCc2ccccc2Cl)c2ccccc21	-2%	-2%	/	/	/
CC(C)Cc1ccc(C(C)C(=O)Nc2ccccc2O)cc1 (stereo not given)	-25%	?	4.5µM*	4.4µM*	10µM*
CCCC(=O)NNc1c2ccccc2nc2ccccc12	1%	-8%	1.4µM*	0.56µM*	0.5µM*
Cc1cc(=O)n2[nH]c(-c3ccccc3)cc2n1	-12%	i	-4%	/	/
Cc1cc(C)nc(/N=C(\N)Nc2ccc(S(=O)(=O)O)cc2)n1	-7%	i	-1%	/	/
CC(C)CC(N)c1cn([C@@H](CCC(=O)O)C(=O)N2CCNCC2)nn1 (stereo not given in full)	-5%	i	28%	/	/
SMILES	VACV Venus inh	Vaccinia mCherry	HCV inh	HCV inh confirm	HCV cytotox
N#Cc1c(Cl)nsc1NCCN1CCOCC1	-9%	i	1%	/	/
CC(NC(=O)COC(=O)Cc1cccs1)c1ccc(F)cc1 (stereo not given)	-13%	i	14%	/	/
COc1ccc(CN2C(=O)N(c3ccccc3)C(=O)C2c2ccccc2)cc1COc1ccc(NC(C)=O)cc1 (stereo not given)	-16%	-24%	/	/	/
NS(=O)(=O)c1ccc(N=Nc2ccc(O)c3ncccc23)cc1	10µM*	?	3.5µM*	7.9µM*	8.9µM*
COc1ccc(Cl)cc1NC(=S)NCCc1ccc(S(N)(=O)=O)cc1	-11%	-22%	-27%	/	/
COc1cc(Cl)c(C)cc1NC(=O)CSc1cc(Cl)ccc1Cl	-9%	-12%	?	11µM*	-28%
Cc1ccc(S(=O)(=O)N2CCN(C(=O)CN3CCN(c4ccc(O)cc4)CC3)CC2)cc1	/	/	-7%	/	/
CC(C)(C)C1C/C(=C/c2ccccn2)C(=O)/C(=C/c2ccccn2)C1 (stereo not given)	?	?	0.89µM*	1µM*	1.4µM*
Cc1c(Cl)cccc1NC(=O)Nc1nnc(N2CCCCCC2)s1	-8%	0%	/	/	/
COc1ccc(OCC(=O)c2c[nH]c3ccccc23)cc1	-8%	-7%	10%	/	/
CC(Oc1ccccc1)C(=O)NCC1Cc2cc(F)cc(-c3ccccn3)c2O1 (stereo not given)	-3%	2%	/	/	/
